Source: PubChem BioAssay (NCATS)
Values without a mark were called inactive. Inconclusive results are not listed. Where a call stands in place of a potency, no number is given. Calls of active or inactive are those of the source. Unless noted, calls follow the shape of the dose curve; as a rule, active = well fitted curve in the direction sought with a large enough effect; inconclusive = small, poorly fitted or top-dose-only effect, or another doubt; inactive = no such curve, though single readings can be large; an effect the other way counts as inactive or inconclusive.

Experiments:
[1] = target: Lysosomal acid glucosylceramidase (Homo sapiens) (UniProt P04062); assay: Glucocerebrosidase-p2 (AID 348; in the data active = potency below about 10 µM; also: potency is read from the fitted curve at half-maximal effect); conditions: purified GBA, blue fluorogenic substrate, 40 min
Outline: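 Normal human glucocerebrosidase (0.2 nM) with blue fluorogenic substrate (80 uM final) in citrate/phosphate pH 5.9 with 10mM sodium taurocholate, 0.01% tween-20; 40 min RT, NaOH/glycine stop; fluorescence Ex 365/Em 440; AC50 from a titration from 0.6 nM upwards.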

[2] = AP1 Signaling Pathway (AID 357; active = well fitted curve in either direction with a large enough effect, not every such curve was filed as active;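 also: ME-180 reporter cells stimulated with EGF at its EC50 level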); conditions: ME-180 AP-1-bla reporter, EGF-induced, beta-lactamase ratio, 5 h; at 7.69 µM (top of the series) unless noted
Outline: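 A ratiometric CCF4 readout (405 nm excitation; 460 and 530 nm emission) quantified AP-1-driven beta-lactamase in ME-180 cells after 5 h with compound and EC50 EGF; AC50 values were derived for activators and inhibitors.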

[3] = target: Cytochrome P450 1A2 (Homo sapiens) (UniProt P05177); assay: p450-cyp1a2 (AID 410; calls by dose curve)
Outline: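 Luminescent demethylation readout: Luciferin-ME (100uM, equal to Km) turned over by 20nM CYP1A2 for 60 min at room temperature after NADPH regeneration addition, following 10 min compound preincubation. Normalization used 57 uM furafylline as full inhibition.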

[4] = NFAT Signaling Pathway (AID 444; active = well fitted curve in either direction with a large enough effect, not every such curve was filed as active;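 also: carbachol stimulus at about its EC50 of 1 µM final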); conditions: Jurkat NFAT-bla M1, carbachol, beta-lactamase ratio, 5 h; at 7.69 µM (top of the series) unless noted
Outline: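 Jurkat cells with NFAT-driven β-lactamase reporter and co-expressed M1 receptor, stimulated with carbachol (final 1 uM, ~EC50), compound titration, 5 h at 37 °C. CCF4 loaded 1 h at RT; 460/530 nm ratio gave %activity and AC50.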

[5] = Stat Signaling Pathway (AID 446; active = well fitted curve in either direction with a large enough effect, not every such curve was filed as active;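 also: ME-180 cervical cancer cells given 40 pM IL-6 alongside compound; SIE-controlled beta-lactamase reporter measured as 460/530 nm FRET emission ratio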); conditions: ME-180 (cervical carcinoma) SIE beta-lactamase reporter, IL-6 stimulated, 5 h; at 7.69 µM (top of the series) unless noted
Outline: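 Normalization used AC90 stimulation (300 pM IL-6) and AC90 inhibition (125 nM pan-JAK inhibitor at 40 pM IL-6). The underlying signal is SIE-driven beta-lactamase in ME-180 cells after 5 h IL-6 exposure with compound.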

[6] = target: Glucocorticoid receptor (Homo sapiens) (UniProt P04150); assay: GR-GFP Redistribution (AID 450;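 active = compounds whose dose series gives a full or clear partial fitted curve of increased nuclear translocation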; also: potency is read from the fitted curve at half-maximal effect); conditions: U2OS GR-GFP nuclear translocation, laser cytometry, 2 h
[7] = target: Glucocorticoid receptor (Homo sapiens) (UniProt P04150); assay: GR-EFC Redistribution (AID 451; calls by dose curve; also: potency is read from the fitted curve at half-maximal effect); conditions: CHO-K1 GR-EFC translocation, beta-gal luminescence, 2 h
Outline: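 CHO-K1 cells expressing nuclear EA and GR-ED fragments of b-gal; compounds titrated up to 46 uM final, 2 h at 37 C. GR nuclear translocation read as complemented b-gal luminescence after 1 h RT detection.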

[8] = target: Mitogen-activated protein kinase 10 (Mus musculus) (UniProt Q61831); assay: JNK3 AlphaScreen Assay (AID 530; active = well fitted curve in either direction with a large enough effect, not every such curve was filed as active;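 also: kinase came from lysate of stimulated human HepG2 cells; signal reports phosphorylation of biotinylated GST-cJun 1-79 at Ser73 with 10 µM ATP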)
Outline: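 Activity was read by AlphaScreen after JNK3-containing HepG2 lysate (cytokine pre-activated) phosphorylated biotinylated GST-cJun with 10 uM ATP at room temperature. Phospho-Ser73 cJun antibody with Protein-A acceptor beads provided detection.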

[9] = target: 3',5'-cyclic-AMP phosphodiesterase 4B (Homo sapiens) (UniProt Q07343); assay: qHTS Assay for Inhibitors of PDE-IV (AID 607; active = well fitted activation curve with a large enough effect in the main read-out, with a control signal flat, not every such curve was filed as active)
Outline: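 HEK293 ACTOne cells with CNG channel (1000/well), endogenous PDE4; membrane potential dye, compounds up to 22.9 uM final. Fluorescence Ex 535/Em 590; RO 20-1724 (100 uM final) as reference.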

[10] = target: Tyrosyl-DNA phosphodiesterase 1 (Homo sapiens) (UniProt Q9NUW8); assay: Confirmation Assay for Inhibitors of Tyrosyl-DNA Phosphodiesterase (TDP1) (AID 489007); conditions: recombinant human TDP1 enzymatic activity, dose-response; also: potency is read from the fitted curve at half-maximal effect; nearly all actives have a fitted effect of over 40% in size
Outline: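 AlphaScreen assay of tyrosine-FITC cleavage from a biotinylated DNA substrate (15 nM) by E. coli-expressed human Tdp1 (1 nM). Sequence: compound preincubation 15 min, reaction 5 min, bead detection 10 min, all at room temperature. No-enzyme wells give maximum signal.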

[11] = S16 Schwann cell viability assay (CellTiter-Glo assay) (AID 624031);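 also: native untransfected S16 rat Schwann cells; cellular ATP luminescence as a viability measure; nearly all actives have a fitted effect of over 70% in size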
Outline: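 Following overnight culture in 10% FBS DMEM, parental S16 rat Schwann cells are dosed for 24 h at 37 °C. Viability is read as CellTiter-Glo luminescence and expressed as % activity relative to DMSO (0%) and no-cell wells.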

[12] = S16 Schwann cell PMP22 intronic element firefly luciferase assay (AID 624032); also: nearly all actives have a fitted effect of over 30% in size
Outline: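 Rat S16 Schwann cells stably carrying firefly luciferase driven by a PMP22 intronic element, in 10% FBS, treated 24 h at 37 C. ONE-Glo luminescence normalized to PTC124 control and DMSO (0%); curves classed by r2, magnitude and activity.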

[13] = S16 Schwann cell PMP22 intronic element beta-lactamase assay (AID 624044; calls by dose curve; also: nearly all actives have a fitted effect of over 15% in size)
Outline: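 Beta-lactamase reporter under a PMP22 intronic regulatory element in stable S16 rat Schwann cells; 24 h compound exposure. 460 nm blue signal normalized between DMSO (0%) and potassium clavulanate, with 535 nm FRET tracking viability; curves classed by r2 and response.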

[14] = qHTS profiling for inhibitors of Plasmodium falciparum proliferation (AID 504749); also: nearly all actives have a fitted effect of over 60% in size; conditions: P. falciparum in erythrocytes, SYBR Green DNA, 72 h, at 28.7 µM (top of the series)
Outline: (§1)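 Each compound contacts P. falciparum-infected red blood cells for 72 h at 37 C; lysis buffer (Tris, EDTA, saponin, Triton X, SYBR Green I) is added and fluorescence measured next morning; values normalized to controls.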

3D7 = assay: as above; conditions: P. falciparum in erythrocytes, SYBR Green DNA, 72 h; series mostly up to 28.7 µM
Outline: as §1

7G8 = assay: as above; conditions: P. falciparum in erythrocytes, SYBR Green DNA, 72 h; series mostly up to 28.7 µM
Outline: as §1

AA1029 = assay: as above; conditions: P. falciparum in erythrocytes, SYBR Green DNA, 72 h; series mostly up to 28.7 µM
Outline: as §1

AS120 = assay: as above; conditions: P. falciparum in erythrocytes, SYBR Green DNA, 72 h; series mostly up to 28.7 µM
Outline: as §1

ATS189 = assay: as above; conditions: P. falciparum in erythrocytes, SYBR Green DNA, 72 h; series mostly up to 28.7 µM
Outline: as §1

ATS95 = assay: as above; conditions: P. falciparum in erythrocytes, SYBR Green DNA, 72 h; series mostly up to 28.7 µM
Outline: as §1

C2A = assay: as above; conditions: P. falciparum in erythrocytes, SYBR Green DNA, 72 h; series mostly up to 28.7 µM
Outline: as §1

CP185 = assay: as above; conditions: P. falciparum in erythrocytes, SYBR Green DNA, 72 h; series mostly up to 28.7 µM
Outline: as §1

CP191 = assay: as above; conditions: P. falciparum in erythrocytes, SYBR Green DNA, 72 h; series mostly up to 28.7 µM
Outline: as §1

CP192 = assay: as above; conditions: P. falciparum in erythrocytes, SYBR Green DNA, 72 h; series mostly up to 28.7 µM
Outline: as §1

CP194 = assay: as above; conditions: P. falciparum in erythrocytes, SYBR Green DNA, 72 h; series mostly up to 28.7 µM
Outline: as §1

CP201 = assay: as above; conditions: P. falciparum in erythrocytes, SYBR Green DNA, 72 h; series mostly up to 28.7 µM
Outline: as §1

CP203 = assay: as above; conditions: P. falciparum in erythrocytes, SYBR Green DNA, 72 h; series mostly up to 28.7 µM
Outline: as §1

CP211 = assay: as above; conditions: P. falciparum in erythrocytes, SYBR Green DNA, 72 h; series mostly up to 28.7 µM
Outline: as §1

CP215 = assay: as above; conditions: P. falciparum in erythrocytes, SYBR Green DNA, 72 h; series mostly up to 28.7 µM
Outline: as §1

CP217 = assay: as above; conditions: P. falciparum in erythrocytes, SYBR Green DNA, 72 h; series mostly up to 28.7 µM
Outline: as §1

CP237 = assay: as above; conditions: P. falciparum in erythrocytes, SYBR Green DNA, 72 h; series mostly up to 28.7 µM
Outline: as §1

CP238 = assay: as above; conditions: P. falciparum in erythrocytes, SYBR Green DNA, 72 h; series mostly up to 28.7 µM
Outline: as §1

CP247 = assay: as above; conditions: P. falciparum in erythrocytes, SYBR Green DNA, 72 h; series mostly up to 28.7 µM
Outline: as §1

CP250 = assay: as above; conditions: P. falciparum in erythrocytes, SYBR Green DNA, 72 h; series mostly up to 28.7 µM
Outline: as §1

CP252 = assay: as above; conditions: P. falciparum in erythrocytes, SYBR Green DNA, 72 h; series mostly up to 28.7 µM
Outline: as §1

Chain of Glucocorticoid receptor (Homo sapiens) (P04150 whole entry, looked up, the tested form may be a part): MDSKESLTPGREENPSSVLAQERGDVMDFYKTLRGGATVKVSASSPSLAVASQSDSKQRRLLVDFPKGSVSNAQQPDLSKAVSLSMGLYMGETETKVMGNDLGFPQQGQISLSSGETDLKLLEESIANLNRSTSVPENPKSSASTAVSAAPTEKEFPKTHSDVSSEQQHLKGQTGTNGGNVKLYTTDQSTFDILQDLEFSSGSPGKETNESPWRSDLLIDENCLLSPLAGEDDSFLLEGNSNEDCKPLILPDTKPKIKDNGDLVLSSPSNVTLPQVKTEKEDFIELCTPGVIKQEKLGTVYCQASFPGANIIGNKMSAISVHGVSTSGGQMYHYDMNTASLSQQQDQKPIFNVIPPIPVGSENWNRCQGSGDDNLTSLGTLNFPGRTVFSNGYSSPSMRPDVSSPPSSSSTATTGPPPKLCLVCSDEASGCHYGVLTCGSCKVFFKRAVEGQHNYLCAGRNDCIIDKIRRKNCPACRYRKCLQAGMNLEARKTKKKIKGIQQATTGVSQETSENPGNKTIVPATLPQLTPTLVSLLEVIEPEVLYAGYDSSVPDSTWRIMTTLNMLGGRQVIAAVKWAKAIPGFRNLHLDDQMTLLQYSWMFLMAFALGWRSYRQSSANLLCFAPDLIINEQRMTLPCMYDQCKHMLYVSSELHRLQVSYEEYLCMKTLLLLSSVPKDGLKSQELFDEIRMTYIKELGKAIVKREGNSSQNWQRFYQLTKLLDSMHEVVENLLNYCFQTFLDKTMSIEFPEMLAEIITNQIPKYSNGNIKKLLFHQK
Chain of Lysosomal acid glucosylceramidase (Homo sapiens) (P04062 whole entry, looked up): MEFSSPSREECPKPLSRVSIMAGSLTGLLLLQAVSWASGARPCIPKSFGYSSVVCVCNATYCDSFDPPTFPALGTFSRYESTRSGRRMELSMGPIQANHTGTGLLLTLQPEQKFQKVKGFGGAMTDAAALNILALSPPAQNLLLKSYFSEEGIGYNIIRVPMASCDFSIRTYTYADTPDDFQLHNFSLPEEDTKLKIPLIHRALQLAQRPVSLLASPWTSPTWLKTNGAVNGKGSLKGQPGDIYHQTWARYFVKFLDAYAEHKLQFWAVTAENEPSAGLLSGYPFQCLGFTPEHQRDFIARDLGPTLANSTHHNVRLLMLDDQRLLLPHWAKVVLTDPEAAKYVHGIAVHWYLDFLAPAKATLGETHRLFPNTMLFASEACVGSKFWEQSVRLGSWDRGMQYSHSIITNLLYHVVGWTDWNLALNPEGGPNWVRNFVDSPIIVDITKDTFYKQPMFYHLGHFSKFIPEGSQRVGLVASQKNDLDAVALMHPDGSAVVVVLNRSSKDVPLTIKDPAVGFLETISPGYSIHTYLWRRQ
Chain of Cytochrome P450 1A2 (Homo sapiens) (P05177 whole entry, looked up): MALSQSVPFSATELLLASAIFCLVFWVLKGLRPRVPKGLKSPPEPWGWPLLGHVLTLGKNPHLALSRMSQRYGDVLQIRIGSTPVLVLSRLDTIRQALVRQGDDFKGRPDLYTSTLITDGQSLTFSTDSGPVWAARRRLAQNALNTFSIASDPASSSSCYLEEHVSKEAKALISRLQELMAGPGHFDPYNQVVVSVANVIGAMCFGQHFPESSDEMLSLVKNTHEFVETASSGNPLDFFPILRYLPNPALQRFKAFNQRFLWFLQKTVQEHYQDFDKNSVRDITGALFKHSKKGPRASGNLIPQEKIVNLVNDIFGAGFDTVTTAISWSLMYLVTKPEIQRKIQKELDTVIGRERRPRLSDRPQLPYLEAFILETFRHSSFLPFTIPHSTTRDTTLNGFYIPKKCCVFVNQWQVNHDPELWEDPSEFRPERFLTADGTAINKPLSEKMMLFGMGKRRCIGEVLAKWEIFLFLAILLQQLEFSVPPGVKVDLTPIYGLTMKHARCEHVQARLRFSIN
Chain of 3',5'-cyclic-AMP phosphodiesterase 4B (Homo sapiens) (Q07343 whole entry, looked up): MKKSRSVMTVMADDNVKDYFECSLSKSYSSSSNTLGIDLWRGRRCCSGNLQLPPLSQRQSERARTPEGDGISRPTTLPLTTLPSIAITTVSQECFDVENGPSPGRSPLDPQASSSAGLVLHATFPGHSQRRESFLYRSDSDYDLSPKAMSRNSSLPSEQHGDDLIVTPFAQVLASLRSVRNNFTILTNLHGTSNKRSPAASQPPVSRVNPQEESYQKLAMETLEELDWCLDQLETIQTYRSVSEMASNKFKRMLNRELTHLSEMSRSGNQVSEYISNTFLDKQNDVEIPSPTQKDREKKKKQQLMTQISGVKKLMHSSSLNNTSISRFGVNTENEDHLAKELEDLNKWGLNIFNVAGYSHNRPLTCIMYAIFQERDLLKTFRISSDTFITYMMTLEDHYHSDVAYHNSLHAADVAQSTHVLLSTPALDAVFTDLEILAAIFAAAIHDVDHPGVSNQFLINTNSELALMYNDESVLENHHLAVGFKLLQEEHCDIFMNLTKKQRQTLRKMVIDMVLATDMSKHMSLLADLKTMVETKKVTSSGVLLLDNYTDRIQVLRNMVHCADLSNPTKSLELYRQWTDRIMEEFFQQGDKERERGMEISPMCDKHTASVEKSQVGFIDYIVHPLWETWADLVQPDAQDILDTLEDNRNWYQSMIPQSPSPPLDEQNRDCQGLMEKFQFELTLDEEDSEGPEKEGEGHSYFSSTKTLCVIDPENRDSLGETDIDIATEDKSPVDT
Chain of Tyrosyl-DNA phosphodiesterase 1 (Homo sapiens) (Q9NUW8 whole entry, looked up): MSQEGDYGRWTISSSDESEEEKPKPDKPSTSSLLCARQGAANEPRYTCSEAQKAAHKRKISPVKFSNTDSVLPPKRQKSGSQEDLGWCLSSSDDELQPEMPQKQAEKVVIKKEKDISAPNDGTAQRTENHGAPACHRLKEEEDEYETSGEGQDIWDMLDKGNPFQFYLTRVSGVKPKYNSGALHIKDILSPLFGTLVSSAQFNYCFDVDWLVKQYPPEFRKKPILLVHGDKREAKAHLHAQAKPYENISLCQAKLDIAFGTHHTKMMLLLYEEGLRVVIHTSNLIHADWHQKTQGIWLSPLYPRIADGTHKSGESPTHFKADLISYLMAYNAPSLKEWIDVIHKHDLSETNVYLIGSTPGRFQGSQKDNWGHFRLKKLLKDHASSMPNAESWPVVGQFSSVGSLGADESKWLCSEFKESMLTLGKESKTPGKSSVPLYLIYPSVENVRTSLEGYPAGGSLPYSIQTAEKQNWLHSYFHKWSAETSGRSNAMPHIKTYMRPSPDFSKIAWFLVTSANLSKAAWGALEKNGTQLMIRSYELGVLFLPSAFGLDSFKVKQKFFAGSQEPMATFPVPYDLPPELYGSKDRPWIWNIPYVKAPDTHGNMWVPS

CN(C)[C@H]1C(=O)C(C(=O)NCN2CCCC2)=C(O)[C@]2(O)C(=O)C3=C(O)c4c(O)cccc4[C@](C)(O)[C@H]3C[C@H]12
Potency [1]: > 11.4 µM | activity change, negative = inhibition [2]: -4.67% | Potency [3]: inactive | activity change, negative = inhibition [4]: 6.5% | activity, negative = inhibition [5]: -11.7% | Potency [6]: > 46 µM | Potency [7]: > 9.22 µM | Potency [8]: inactive | Potency [9]: inactive | Potency [10]: 0.0794 µM (active) | Potency [11]: inactive | Potency [12]: inactive | outcome [13]: inactive | activity, negative = inhibition ([14]; parasite line A): 9.1% | activity, negative = inhibition ([14]; parasite line B): 1.72% | Potency (3D7): inactive | Potency (7G8): inactive | Potency (AA1029): inactive | Potency (AS120): inactive | Potency (ATS189): inactive | Potency (ATS95): inactive | Potency (C2A): inactive | Potency (CP185): inactive | Potency (CP191): inactive | Potency (CP192): inactive | Potency (CP194): inactive | Potency (CP201): inactive | Potency (CP203): inactive | Potency (CP211): inactive | Potency (CP215): inactive | Potency (CP217): inactive | Potency (CP237): inactive | Potency (CP238): inactive | Potency (CP247): inactive | Potency (CP250): inactive | Potency (CP252): inactive
